Test systems include NCI-H23 lung; NCI-H226 lung; NCI-H322M lung; HOP-62 NSCLC; NCI-H460 lung; HOP-92 NSCLC; NCI-H522 lung; A549/ATCC NSCLC; 786-0 renal; COLO 205 colon; DU-145 prostate; K-562 leukemia; MALME-3M melanoma; MDA-MB-231 breast; RXF 393 renal; SF-268 CNS; SF-295 CNS; SF-539 CNS; UACC-257 melanoma; M14 melanoma.
Common to all, as to assay: NCI-60 one-dose screen, 48 h (100 = growth as untreated, 0 = no growth, -100 = all killed)
Common to all, as to conditions: 10 µM unless noted

The text below walks through data of PubChem BioAssay (NCI).

This is part of a sample that, as a whole, favours compounds with a hit. Of some 83,000 tested, about 20% had one in any assay.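 Testing used 96-well plates and a 48-hour single-concentration exposure. Example: -40 means 40% of the starting cells died.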 A number with no mark means an inactive call. Calls of active or inactive are those of the source. How the source made its calls: active means growth percent below 10; inactive means the rest.

In the case of `CN1CCN(CCCOC(=O)c2c3c(n4ccccc24)C(=O)c2ncccc2C3=O)CC1`, the growth is -30.6% (active) in the test with NCI-H23 lung; 15.7% in the test with NCI-H226 lung; 28.5% in the test on NCI-H322M lung; -34.9% (active) in the test with HOP-62 NSCLC; -15.1% (active) with NCI-H460 lung; 14.8% in the test with HOP-92 NSCLC. Further, the growth was -87.1% (active) in the test on NCI-H522 lung; -47.9% (active) with A549/ATCC NSCLC; 1.4% (active) in the test with 786-0 renal; -93.2% (active) in the test on COLO 205 colon; -66.5% (active) with DU-145 prostate; -30.4% (active) in the test with K-562 leukemia. In addition, the growth in the test with MALME-3M melanoma is -59.7% (active); in the test on MDA-MB-231 breast, 20%; in the test with RXF 393 renal, -2.1% (active); in the test with SF-268 CNS, 5.69% (active); in the test on SF-295 CNS it was -5.73% (active); in the test on SF-539 CNS, -13.1% (active). The growth in the test on UACC-257 melanoma is -34.2% (active); in the test on M14 melanoma it was -86.1% (active).

For the compound `OC(c1ccccc1)(c1ccccc1)c1ccccc1-c1ccccc1`, the growth was 83.9% in the test with NCI-H23 lung; 91.9% in the test with NCI-H226 lung; 101% with NCI-H322M lung; 90.4% in the test on HOP-62 NSCLC; 93.1% in the test on NCI-H460 lung; 67.1% in the test on HOP-92 NSCLC. The growth in the test on NCI-H522 lung is 75.9%; in the test on A549/ATCC NSCLC, 81.8%; in the test with 786-0 renal, 95.9%; in the test with COLO 205 colon, 81%; in the test with DU-145 prostate, 96.2%; with K-562 leukemia, 96.5%. For the same compound, the growth was 120% in the test with MALME-3M melanoma; 84.4% in the test on MDA-MB-231 breast; 103% in the test with RXF 393 renal; 90.6% in the test on SF-268 CNS; 109% in the test with SF-295 CNS; 112% with SF-539 CNS. Also, the growth was 101% in the test with UACC-257 melanoma and 99.4% in the test with M14 melanoma.

Take `CCCCCCCCNc1cc2c3c(c1)CCCN3CCC2`: the growth with NCI-H23 lung is -9.97% (active); with NCI-H226 lung, 39.1%; with NCI-H322M lung, 111%; with HOP-62 NSCLC, 27%; in the test on NCI-H460 lung it was 16.9%; in the test with HOP-92 NSCLC it was -5.51% (active). Besides, the growth was -28.4% (active) in the test on NCI-H522 lung; 76.4% in the test on A549/ATCC NSCLC; 42.7% in the test with 786-0 renal; 3.21% (active) in the test with COLO 205 colon; -2.64% (active) with DU-145 prostate; 18.8% with K-562 leukemia. The growth with MALME-3M melanoma is 48.5%; with MDA-MB-231 breast, 6.88% (active); in the test with RXF 393 renal it was 29.1%; in the test on SF-268 CNS it was 18.3%; in the test with SF-295 CNS, 14%; in the test with SF-539 CNS it was 8.74% (active). In addition, the growth is -11.6% (active) in the test on UACC-257 melanoma and 30.3% in the test with M14 melanoma.

As to `COc1ccc2c(c1)c(-c1cc(-c3cn(C)c4ccc(OC)cc34)on1)cn2C`, the growth in the test with NCI-H23 lung was 84.1%; in the test with NCI-H226 lung it was 88%; in the test with NCI-H322M lung it was 96.6%; in the test on HOP-62 NSCLC it was 141%; with NCI-H460 lung, 109%; in the test on HOP-92 NSCLC, 59%. For the same compound, the growth in the test with NCI-H522 lung was 90.2%; with A549/ATCC NSCLC, 109%; with 786-0 renal, 102%; in the test on COLO 205 colon, 112%; with DU-145 prostate it was 114%; with K-562 leukemia, 98.5%. Further, the growth was 106% with MALME-3M melanoma; 100% in the test with MDA-MB-231 breast; 119% in the test on RXF 393 renal; 102% with SF-268 CNS; 101% in the test with SF-295 CNS; 101% with SF-539 CNS. The results for the growth in the test with UACC-257 melanoma and with M14 melanoma were 107% and 90.1%, respectively.

Regarding `N=C(N)c1ccc(-c2ccc(-c3ccc(Cl)cc3Cl)s2)cc1F`, the growth is 18.9% in the test on NCI-H23 lung; 93.2% with NCI-H226 lung; -43.8% (active) in the test with NCI-H322M lung; -0.426% (active) with HOP-62 NSCLC; -72.4% (active) in the test on NCI-H460 lung; 43% in the test with HOP-92 NSCLC. For the same compound, the growth in the test on NCI-H522 lung is -44.2% (active); with A549/ATCC NSCLC it was -55.8% (active); in the test with 786-0 renal, -78.8% (active); in the test with COLO 205 colon, -47.2% (active); in the test on DU-145 prostate, -82.4% (active); in the test on K-562 leukemia, -22.6% (active). Also, the growth with MALME-3M melanoma is -2.93% (active); with MDA-MB-231 breast, -79.5% (active); in the test on RXF 393 renal, 50.1%; with SF-268 CNS it was 1.95% (active); in the test with SF-295 CNS it was -79.5% (active); in the test with SF-539 CNS, -95.4% (active). In addition, the growth with UACC-257 melanoma was 18.6%; in the test with M14 melanoma, -15.1% (active).

Take `COc1ccccc1NC(=O)c1ccc(/C=C/C(=O)c2nccn2C)cc1`: the growth is -35.7% (active) in the test with NCI-H23 lung; 24.6% in the test on NCI-H226 lung; -93.4% (active) in the test on NCI-H322M lung; -49.5% (active) with HOP-62 NSCLC; -43.5% (active) in the test with NCI-H460 lung; -24.3% (active) in the test on HOP-92 NSCLC. The growth in the test on NCI-H522 lung is -44.8% (active); in the test on A549/ATCC NSCLC, -0.305% (active); in the test with 786-0 renal, -48.4% (active); in the test with COLO 205 colon it was -53.1% (active); with DU-145 prostate it was -88.2% (active); with K-562 leukemia, 2.11% (active). Also, the growth with MALME-3M melanoma is -19.9% (active); in the test on MDA-MB-231 breast, -27% (active); in the test on RXF 393 renal, -71.1% (active); in the test with SF-268 CNS, -61.3% (active); in the test with SF-295 CNS, -87.8% (active); in the test with SF-539 CNS it was -90.6% (active). Moreover, the growth is -2.34% (active) with UACC-257 melanoma and -61.2% (active) in the test on M14 melanoma.

For `CCCCCCOC(=O)CC1=C(C)/C(=C/c2[nH]c(-c3ccc[nH]3)cc2OC)N=C1C`, the growth is -29.3% (active) with NCI-H23 lung; -30.6% (active) in the test on NCI-H226 lung; 11.2% in the test with NCI-H322M lung; -37.8% (active) with HOP-62 NSCLC; -23% (active) in the test on NCI-H460 lung; -27.7% (active) in the test with HOP-92 NSCLC. The growth in the test with NCI-H522 lung is -49.5% (active); in the test with A549/ATCC NSCLC, -6.96% (active); with 786-0 renal it was -51.8% (active); in the test on COLO 205 colon, -82.9% (active); with DU-145 prostate, 5.68% (active); in the test on K-562 leukemia, -33.6% (active). Also, the growth is -74% (active) in the test on MALME-3M melanoma; -50.7% (active) with MDA-MB-231 breast; -56.1% (active) with RXF 393 renal; -20.8% (active) in the test with SF-268 CNS; -60.4% (active) with SF-295 CNS; -71.3% (active) in the test with SF-539 CNS. Further, the growth in the test with UACC-257 melanoma is -63.9% (active); in the test with M14 melanoma, -86.2% (active).

Regarding `COc1ccc(C2C3=C(COC3=O)N(CCO)c3cc4c(cc32)OCCO4)cc1OC` (stereo not given), the growth in the test with NCI-H23 lung was 34.3%; in the test with NCI-H226 lung, 41.2%; in the test with NCI-H322M lung, 51.4%; in the test on HOP-62 NSCLC, 46.3%; with NCI-H460 lung, 10.4%; in the test on HOP-92 NSCLC, 40.8%. Besides, the growth with NCI-H522 lung is -13.9% (active); in the test with A549/ATCC NSCLC, 51.2%; with 786-0 renal, 27.7%; in the test on COLO 205 colon, -4.68% (active); in the test on DU-145 prostate it was 14.6%; in the test with K-562 leukemia, 27.6%. The growth was 41.7% in the test with MALME-3M melanoma; 56.8% with MDA-MB-231 breast; 5.27% (active) with RXF 393 renal; 51.7% in the test with SF-268 CNS; 3.18% (active) in the test with SF-295 CNS; -2.02% (active) in the test with SF-539 CNS. Moreover, the results for the growth with UACC-257 melanoma and in the test with M14 melanoma were 44.1% and 13.6%, respectively.
